Data on 15 compounds can be found in PubChem BioAssay (NCI).

Compounds without any hit were thinned out: in the full panel of roughly 83,000, 20% have a hit.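 The endpoint reported here, percent growth, reads 100 for growth as untreated, 0 for no net growth and -100 for all cells dead.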 The source made the active and inactive calls. Rule for the calls: active = growth percent below 10; inactive = the rest.

This assay concerns HL-60(TB) leukemia. The assay can be described thus: NCI-60 one-dose screen, 48 h (100 = growth as untreated, 0 = no growth, -100 = all killed). Particulars: 10 µM unless noted.
Consider `Cc1c2ncccc2nc2[nH]c3ccc(OCCN(C)C)cc3c12`, for which the growth is 15.9% (inactive). As for `O=C(/C(=C\c1ccc([N+](=O)[O-])cc1)S(=O)Cc1ccc(F)cc1)c1ccc(F)cc1` (stereo not given), the growth was 5.72% (active). As for `Cc1[nH]c(-c2nc3ccccc3[nH]2)c(C)c1C(=O)NNc1ccc(Cl)cc1`, the figure is 103% (inactive). On to `O=S1(=O)OC(c2ccc(O)c(Cl)c2)(c2ccc(O)c(Cl)c2)c2ccccc21`, for which the growth is 109% (inactive). As for `O=C(Nc1cccc(C(F)(F)F)c1)C(Cl)Cl`, the figure is 94.1% (inactive).

As to `N#Cc1c(-c2ccc(Cl)cc2)nc(NN=Cc2ccco2)nc1N1CCOCC1`, the growth was 108% (inactive). With `CCN(CCO)CC(=O)c1cc(Cl)cc(Cl)c1Cl`, the growth is 106% (inactive). Consider `NC(N)=N/N=C/c1ccc([N+](=O)[O-])o1`, for which the growth was 76.1% (inactive). As for `C=C1C(=O)O[C@H]2[C@H]1CC/C(COC(=O)C(=O)c1c[nH]c3ccc(OC)cc13)=C\CC[C@@]1(C)O[C@@H]21`, the figure is -53.2% (active); as for `CNS(=O)(=O)c1n[nH]nc1-c1cc(C(C)(C)C)c(O)c(C(C)(C)C)c1`, 95% (inactive); as for `CCOC(=O)C/C(=N\Nc1cc(=O)[nH]c2ccc(Cl)cc12)C(=O)OCC`, 90.6% (inactive). As for `COc1ccc2c(c1)OC1=C(C(=O)OC1)C2c1cc(OC)c(OC)c(OC)c1` (stereo not given), the figure is 5.99% (active); as for `Nc1ccc(-c2cccs2)cc1NC(=O)c1ccc(CCCC(=O)Nc2ccc(C3CC3N)cc2)cc1` (stereo not given), 66% (inactive). As for `CC(C)C[C@H](NC(=O)CCn1ccc2ccccc2c1=O)B(O)O`, the figure is 28.1% (inactive); as for `COc1cc(-c2c3c(cn2CCN2CCCCC2)-c2oncc2CC3)cc(OC)c1OC`, 109% (inactive).
